# PubChem BioAssay (NCATS)
# Results filed as inconclusive are left out. Activity calls are given as the source filed them. Calls come from the whole dose curve; as a rule, active = well fitted curve in the direction sought with a large enough effect; inconclusive = small, poorly fitted or top-dose-only effect, or another doubt; inactive = no such curve, though single readings can be large; an effect the other way counts as inactive or inconclusive.
# How the values were obtained:
# [1] = BET inhibitor-based combinations targeting novel dependencies in MECOM-rearranged (r) AML: OCI-AML3 cell line (AID 2202232); conditions: Potency: OCI-AML3 viability; note: nearly all actives have a fitted effect of over 35% in size
# Summary of the method: (§1)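 500 cells/well; 11-pt dose curve; 48 h, standard incubator; CellTiter-Glo luminescence after 15 min RT; DMSO/empty-well normalization; AUC plus Z-AUC (mean-centered within each line).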
# [2] = BET inhibitor-based combinations targeting novel dependencies in MECOM-rearranged (r) AML: MV-4-11 cell line (AID 2202233); note: nearly all actives have a fitted effect of over 45% in size
# Summary of the method: (§2)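 Cells were plated at 500 per well and exposed to each drug across an 11-point dose range for 48 hr at standard incubator conditions. Viability was read by CellTiter-Glo luminescence, and activity was expressed as AUC and per-cell-line Z-transformed AUC.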
# [3] = BET inhibitor-based combinations targeting novel dependencies in MECOM-rearranged (r) AML: HNT-34 cell line (AID 2202234); note: nearly all actives have a fitted effect of over 35% in size
# Summary of the method: as §2
# [4] = BET inhibitor-based combinations targeting novel dependencies in MECOM-rearranged (r) AML: UCSD-AML1 cell line (AID 2202235); note: nearly all actives have a fitted effect of over 40% in size
# Summary of the method: as §2
# [5] = BET inhibitor-based combinations targeting novel dependencies in MECOM-rearranged (r) AML: AML-191 cell line (AID 2202236; note: nearly all actives have a fitted effect of over 35% in size)
# Summary of the method: as §1
# [6] = BET inhibitor-based combinations targeting novel dependencies in MECOM-rearranged (r) AML: AML-194 cell line (AID 2202237; note: nearly all actives have a fitted effect of over 40% in size)
# Summary of the method: as §1
# Potency is the fitted concentration of half-maximal effect.
Compound,Potency [1],Potency [2],Potency [3],Potency [4],Potency [5],Potency [6]
C/C=C1\NC(=O)[C@H]2CSSCC/C=C\[C@H](CC(=O)N[C@H](C(C)C)C(=O)N2)OC(=O)[C@H](C(C)C)NC1=O,0.0105 µM (active),0.0118 µM (active),0.0083 µM (active),0.0105 µM (active),0.0148 µM (active),0.0235 µM (active)
CC(C)Oc1ccc(C(=O)N[C@H](CNC(=O)CN(C)C)Cc2ccc(-c3cn4cccc([C@H](C)O)c4n3)cc2)cc1Cl,0.263 µM (active),0.166 µM (active),–,0.332 µM (active),0.263 µM (active),0.332 µM (active)
C[C@H]1CNCCCN1S(=O)(=O)c1cccc2cncc(F)c12,inactive,inactive,–,inactive,inactive,inactive
COC(=O)/C=C/C(=O)OC,inactive,inactive,–,inactive,inactive,inactive
COc1cc(C(C)C)c2c(c1)S(=O)(=O)N(COc1cc(=O)n3cccc(OCCN4CCCCC4)c3n1)C2=O,23.5 µM (active),23.5 µM (active),20.9 µM (active),26.3 µM (active),29.5 µM (active),23.5 µM (active)
Cn1cc(-c2ccc(-c3cncc(Cl)c3N3CCC4(CCNC4=O)CC3)cc2)cn1,16.6 µM (active),14.8 µM (active),–,inactive,–,–
C[C@H]1C[C@@H](n2c(Nc3ccc(OC(F)(F)F)cc3)nc3cc(CCC(=O)O)ccc32)CC(C)(C)C1,20.9 µM (active),20.9 µM (active),–,–,26.3 µM (active),–
COc1cccc(-c2c(C)n(Cc3c(F)cccc3C(F)(F)F)c(=O)n(C[C@H](NCCCC(=O)O)c3ccccc3)c2=O)c1F,7.42 µM (active),inactive,–,–,–,inactive
CO[C@H]1/C=C/O[C@@]2(C)Oc3c(C)c(O)c4c(O)c(c5c(c4c3C2=O)=NC2(CCN(CC(C)C)CC2)N=5)NC(=O)/C(C)=C/C=C/[C@H](C)[C@H](O)[C@@H](C)[C@@H](O)[C@@H](C)[C@H](OC(C)=O)[C@@H]1C,16.6 µM (active),–,–,inactive,18.6 µM (active),–
CCNc1cc(NC2CCC(O)CC2)nc(Nc2ccc3c(ccn3Cc3ccccc3)c2)n1 (centres undefined),inactive,–,inactive,–,inactive,–
COC1=C(OC)C(=O)C(CCCCCCCCCCO)=C(C)C1=O,16.6 µM (active),–,–,–,18.6 µM (active),–
CC(=O)Nc1cc(Oc2ccc3c(nc(Nc4ccc(F)cc4F)n3C)c2C)ccn1,0.934 µM (active),–,0.118 µM (active),0.235 µM (active),–,–
Cc1cc(OCCCc2c3n(c4c(-c5c(C)nn(C)c5C)c(Cl)ccc24)[C@H](C)CN(c2cn(C)c4ccc(C(=O)O)cc24)C3=O)cc(C)c1Cl,2.63 µM (active),–,2.95 µM (active),–,20.9 µM (active),14.8 µM (active)
C=CC(=O)N1CCC[C@H](n2c(=O)n(-c3ccc(Oc4ccccc4)cc3)c3c(N)ncnc32)C1,inactive,–,16.6 µM (active),inactive,–,–
O=c1cc(O)c(Cl)c[nH]1,inactive,–,inactive,inactive,inactive,inactive
CC(C)n1cc(-c2ccc3c(c2)N(C)CC3)c2c(NS(=O)(=O)c3ccn(C)n3)ccnc21,inactive,–,–,inactive,inactive,inactive
C[C@H](NC(=O)C(=O)Nc1ccccc1C(C)(C)C)C(=O)N[C@@H](CC(=O)O)C(=O)COc1c(F)c(F)cc(F)c1F,10.5 µM (active),–,–,–,20.9 µM (active),–
NC(=O)c1cccc2c(NC(CN3CCC3)c3ccc(Cl)c(C(F)(F)F)c3)ncnc12 (centres undefined),1.48 µM (active),–,–,–,20.9 µM (active),16.6 µM (active)
Nc1ncnc(Nc2ccc(OCc3ccccc3)c(Cl)c2)c1/C=N/OCCN1CCOCC1,inactive,–,23.5 µM (active),–,–,–
COc1ccc(-c2oc3ncnc(N)c3c2-c2ccc(NC(=O)Nc3cc(C(F)(F)F)ccc3F)cc2)cc1,10.5 µM (active),–,7.42 µM (active),–,8.33 µM (active),7.42 µM (active)
CC(C)n1cnc2c(NCCCCCCNC(=O)OC(C)(C)C)nc(NCCO)nc21,–,16.6 µM (active),–,–,–,–
CN1CCN(c2nc(C3=C(c4c[nH]c5ccccc45)C(=O)NC3=O)c3ccccc3n2)CC1,–,1.86 µM (active),–,–,–,–
N#C/C(=C(/N)Sc1ccc(N)cc1)c1ccccc1C(F)(F)F,7.42 µM (active),18.6 µM (active),–,–,5.9 µM (active),16.6 µM (active)
CC[C@H](NC(=O)[C@H](C)NC)C(=O)N1C[C@@H](O)C[C@H]1Cc1c(-c2[nH]c3cc(F)ccc3c2C[C@@H]2C[C@H](O)CN2C(=O)[C@H](CC)NC(=O)[C@H](C)NC)[nH]c2cc(F)ccc12,inactive,–,–,0.332 µM (active),0.742 µM (active),1.18 µM (active)
